Results published in the supplement of paper PMC12645437, “Orthogonal IMiD-Degron Pairs Induce Selective Protein Degradation in Cells” (ACS Chemical Biology, 2025).
The full ranking holds about 8,300 sequences; the median of “log2 fold change of degron read counts, EGFP-low vs EGFP+ sorted cells (limma voom), compound-induced degradation” is about -1.1, and the highest 2% start at about 3.2. The sample holds the highest values, similar sequences and a random draw of the others, so the mix is not that of the screen.

T1: CRBN, Q96SW2
T1 chain: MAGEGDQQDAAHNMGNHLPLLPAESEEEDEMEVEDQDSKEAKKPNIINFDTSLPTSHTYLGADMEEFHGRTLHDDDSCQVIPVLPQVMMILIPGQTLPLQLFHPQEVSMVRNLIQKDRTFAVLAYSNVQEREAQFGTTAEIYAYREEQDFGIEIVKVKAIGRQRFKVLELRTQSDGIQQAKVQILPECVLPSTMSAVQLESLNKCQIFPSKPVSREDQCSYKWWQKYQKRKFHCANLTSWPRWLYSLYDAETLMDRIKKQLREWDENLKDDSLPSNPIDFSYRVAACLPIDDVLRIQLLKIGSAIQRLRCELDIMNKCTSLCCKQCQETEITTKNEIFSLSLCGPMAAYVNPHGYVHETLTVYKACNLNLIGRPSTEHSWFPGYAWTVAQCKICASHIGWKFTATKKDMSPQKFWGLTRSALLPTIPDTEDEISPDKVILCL

B1: 46F_47V_49N_50Q_52G_53H_54V_55F_67L_, Q9UKT9 (peptide)
chain: FVCNQCGHVFTQKGNLLRHIKL
B2: 46F_47M_49E_50I_52G_53R_54F_55F_67L_, Q9UKT9 (peptide)
chain: FMCEICGRFFTQKGNLLRHIKL
B3: 46F_47S_49D_50V_52G_53A_54M_55F_67L_, Q9UKT9 (peptide)
chain: FSCDVCGAMFTQKGNLLRHIKL
B4: 46F_47Y_49D_50I_52G_53A_54A_55F_67L_, Q9UKT9 (peptide)
chain: FYCDICGAAFTQKGNLLRHIKL
B5: 46F_47Q_49D_50I_52G_53A_54A_55F_67L_, Q9UKT9 (peptide)
chain: FQCDICGAAFTQKGNLLRHIKL
B6: 46F_47I_49D_50I_52G_53A_54A_55F_67L_, Q9UKT9 (peptide)
chain: FICDICGAAFTQKGNLLRHIKL
B7: 46F_47M_49D_50I_52G_53A_54A_55F_67L_, Q9UKT9 (peptide)
chain: FMCDICGAAFTQKGNLLRHIKL
B8: 46F_47C_49D_50I_52G_53A_54A_55F_67L_, Q9UKT9 (peptide)
chain: FCCDICGAAFTQKGNLLRHIKL
B9: 46F_47V_49D_50I_52G_53A_54A_55F_67L_, Q9UKT9 (peptide)
chain: FVCDICGAAFTQKGNLLRHIKL
B10: 46F_47A_49D_50I_52G_53A_54A_55F_67L_, Q9UKT9 (peptide)
chain: FACDICGAAFTQKGNLLRHIKL
B11: 46F_47R_49D_50I_52G_53A_54A_55F_67L_, Q9UKT9 (peptide)
chain: FRCDICGAAFTQKGNLLRHIKL
B12: 46F_47W_49D_50I_52G_53A_54A_55F_67L_, Q9UKT9 (peptide)
chain: FWCDICGAAFTQKGNLLRHIKL
B13: 46F_47S_49D_50V_52G_53A_54I_55F_67L_, Q9UKT9 (peptide)
chain: FSCDVCGAIFTQKGNLLRHIKL
B14: 46F_47C_49E_50I_52G_53R_54E_55F_67L_, Q9UKT9 (peptide)
chain: FCCEICGREFTQKGNLLRHIKL
B15: 46F_47N_49P_50I_52G_53R_54D_55F_67L_, Q9UKT9 (peptide)
chain: FNCPICGRDFTQKGNLLRHIKL
B16: 46F_47S_49S_50V_52G_53H_54Q_55F_67L_, Q9UKT9 (peptide)
chain: FSCSVCGHQFTQKGNLLRHIKL

Target: T1, CRBN, Q96SW2
Assay: log2 fold change of degron read counts, EGFP-low vs EGFP+ sorted cells (limma voom), compound-induced degradation; higher = more compound-induced degradation of the degron-EGFP fusion; degrons are variants of IKZF1/3 zinc finger 2; compound dose not given here
Details: Jurkat, 18 h
[1] = compound: compound 19 (5-tert-butyl-thalidomide)
[2] = compound: compound 22 (5-morpholino-thalidomide)
[3] = compound: compound 33 (diphenyl IMiD analogue)
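Further: pooled lentiviral library of zinc finger degron-EGFP fusions in mCherry-positive Jurkat cells, FACS-sorted after compound exposure, with degron abundance counted by next-generation sequencing.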

Row | Sequence | log2 fold change of degron read counts [1] | log2 fold change of degron read counts [2] | log2 fold change of degron read counts [3] | log2 fold change of degron read counts (compound: thalidomide)
1 | B1 | -2.66 | -3.07 | -2.27 | -2.93
2 | B2 | -2.5 | -2.11 | -1 | -1.98
3 | B3 | 0.106 | -0.592 | -0.74 | -1.71
4 | B4 | 3.37 | 3.23 | 2.4 | -0.554
5 | B5 | 1.74 | 2.51 | 0.983 | 3.01
6 | B6 | -0.22 | 2.29 | 1.39 | 1.5
7 | B7 | 0.96 | 1.45 | 2.6 | 0.343
8 | B8 | 2.88 | 2.17 | 0.975 | 0.534
9 | B9 | 0.447 | 2.48 | 1.33 | 1.87
10 | B10 | 3.42 | 2.04 | -0.474 | -0.517
11 | B11 | 1.51 | 1.47 | 2.34 | 1.21
12 | B12 | 3.12 | 3.67 | 1.49 | -0.516
13 | B13 | -0.277 | -1.23 | -0.103 | -1.43
14 | B14 | -2.44 | -2.4 | -1.78 | -1.56
15 | B15 | -1.89 | -1.85 | -1.07 | -1.09
16 | B16 | -2.44 | -3.11 | -2.86 | -2.7
